Screening data deposited in PubChem BioAssay by National Center for Advancing Translational Sciences (NCATS).
Most compounds without a hit are left out; they make up all but 2.7% or so of the library.
mIDH1 inhibitor – blocks human mutant IDH1 R132H enzyme. 390,000 compounds, 0.093% hits. IDH1-R132H enzyme, NADPH consumption, diaphorase/resazurin fluorescence. Potency, µM (titrated, usually from 76.6 µM), inactives show at the top dose activity change, negative = inhibition, hits mostly inhibitors; also: % is scaled to controls: 0 for no effect and ±100 for the full control effect; nearly all actives have a fitted effect of over 65% in size
Target sequence (O75874 whole entry R132H, stated change not applied): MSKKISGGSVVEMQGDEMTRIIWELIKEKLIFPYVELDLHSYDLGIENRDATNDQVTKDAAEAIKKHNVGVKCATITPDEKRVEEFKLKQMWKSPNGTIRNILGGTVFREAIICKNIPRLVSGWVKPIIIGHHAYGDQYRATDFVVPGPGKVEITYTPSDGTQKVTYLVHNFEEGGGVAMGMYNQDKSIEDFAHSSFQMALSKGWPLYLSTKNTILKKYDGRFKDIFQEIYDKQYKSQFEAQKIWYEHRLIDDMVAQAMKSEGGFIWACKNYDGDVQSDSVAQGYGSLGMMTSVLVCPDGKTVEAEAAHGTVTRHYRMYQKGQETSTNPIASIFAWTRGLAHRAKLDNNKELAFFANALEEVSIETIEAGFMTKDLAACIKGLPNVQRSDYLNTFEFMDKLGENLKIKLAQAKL
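IDH1-R132H (0.5 ug/mL dispensed) in pH 7.5 Tris buffer was preincubated 30 min with compound, then given a substrate mix of 0.016 mM NADPH and 2 mM alpha-KG for 80 min at room temperature; remaining NADPH was read by diaphorase/resazurin fluorescence.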
rTrxR1 inhibitor – rat TrxR1 inhibition | O89049 | recombinant rTrxR1, NADPH fluorescence consumption, selenite substrate | Potency, µM (highest dose often 114 µM), for inactives: at the top dose activity change, negative = inhibition, actives largely listed as inhibitors | 390,000 compounds, 1% hits; also: % is scaled to controls: 0 for no effect and ±100 for the full control effect; nearly all actives have a fitted effect of over 65% in size
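Rat TrxR1 (90 nM in the dispensed reagent) was pre-reduced with 400 uM NADPH for 5 min at room temperature, then incubated with compound for 15 min. After 400 uM selenite was added, NADPH fluorescence (Ex 340/Em 450 nm) was followed for 8 min.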
GLP-1R agonist – activates the human GLP-1 receptor. HEK293 GLP-1R CRE-luciferase, luminescence, 4-6 h; cells express a hypersensitive GLP-1R form. Potency, µM (doses to about 45.6 µM), for the others: at the highest dose activation, hits mostly activators. 380,000 compounds, 0.007% hits; also: % of control where 0% means no effect
TrxR1 substrate – is turned over as a substrate by rat TrxR1. 390,000 compounds, 0.01% hits. Potency, µM (series often up to 114 µM), for inactives: at the highest dose activity change, negative = substrate turnover. purified TrxR1 substrate turnover, NADPH consumption readout; also: % is scaled to controls: 0 for no effect and ±100 for the full control effect; nearly all actives have a fitted effect of over 50% in size
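Rat TrxR1, dispensed at 90 nM, was prereduced with 400 uM NADPH (final) for 5 min at ~22 deg C, then incubated with compound 15 min before 400 uM selenite. A first-read NADPH fluorescence drop versus no-compound background flagged substrates.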
GLP1R cytotox – cytotoxic in the GLP-1 receptor inverse agonist counter-screen; Potency, µM (highest dose often 38.3 µM), inactives show at the highest dose activity change, negative = inhibition, usual class: inhibitors; AID 624418; 410,000 compounds, 0.13% hits; HEK293 cAMP-luciferase reporter cells, luminescence, 24 h;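 also: loss of luciferase light is scored as toxicity; % is scaled to controls: 0 for no effect and ±100 for the full control effect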
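1536-well qHTS counterscreen of the MLSMR; 200 cells/uL, 12 h pre-incubation, 23 nL cpd, 24 h at 37 deg C 5% CO2, luciferase detection reagent, 12 min RT, luminescence. Inhibition = undesired.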
GLP-1R inv ag – acts as inverse agonist at human GLP-1 receptor | Potency, µM (highest dose often 38.3 µM), without a hit: top-dose activity change, negative = inhibition, hits mostly inhibitors | AID 624417 | 410,000 compounds, 1.6% hits | HEK293 GLP-1R CRE-luciferase, luminescence, 24 h; GLP-1R form is constitutively active | P43220; also: % is scaled to controls: 0 for no effect and ±100 for the full control effect; nearly all actives have a fitted effect of over 55% in size
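Luminescence readout: a drop in cAMP-driven luciferase signal flags inverse agonism at a constitutively active GLP-1R stably expressed in HEK293. Compound exposure lasted 24 hr at 37 deg C, 5% CO2.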
An asterisk follows results filed as active; [ ] = remark or other dose. Calls follow the shape of the dose curve; as a rule, active = well fitted curve in the direction sought with a large enough effect; inconclusive = small, poorly fitted or top-dose-only effect, or another doubt; inactive = no such curve, though single readings can be large; an effect the other way counts as inactive or inconclusive. Potency is read from the fitted curve at half-maximal effect.

Screening Cc1ccc2c(c1)sc1nc(-c3cc4ccccc4oc3=O)cn12 returned rTrxR1 inhibitor 17%, TrxR1 substrate 2%, GLP1R cytotox -14% and GLP-1R inv ag -70%.
COc1ccc(C(NC(C)=O)c2ccc3cccnc3c2O)c(OC)c1 (stereo unspecified) was read as mIDH1 inhibitor -11%, rTrxR1 inhibitor 1%[57.1 µM], GLP-1R agonist 0%, TrxR1 substrate -5%, GLP1R cytotox inconclusive and GLP-1R inv ag 3.5µM*.
Screening COc1ccc(CN(C(=O)c2ccco2)c2ccccc2)cc1 returned mIDH1 inhibitor -3%, rTrxR1 inhibitor -8%, GLP-1R agonist 27%, TrxR1 substrate -7%, GLP1R cytotox -4% and GLP-1R inv ag inconclusive.
For O=C(N/N=C/c1ccc(OC(F)F)cc1OC(F)F)c1ccc(Br)cc1 the results were mIDH1 inhibitor -1%, rTrxR1 inhibitor -2%, GLP-1R agonist 5%, TrxR1 substrate -9%, GLP1R cytotox 1% and GLP-1R inv ag inconclusive.
For CC1Nc2ncnc(N3CCN(c4ccccc4)CC3)c2N(Cc2ccc(Cl)cc2)C1=O (stereo unspecified) the results were mIDH1 inhibitor -6%, rTrxR1 inhibitor 23%[57.1 µM], GLP-1R agonist 0%, TrxR1 substrate 10%[57.1 µM], GLP1R cytotox -56% and GLP-1R inv ag 10µM*.
`CC(=C/C(=O)O)/C=C/c1ccco1` gave mIDH1 inhibitor -1%, rTrxR1 inhibitor 28µM*, GLP-1R agonist -8%, TrxR1 substrate -12%, GLP1R cytotox 9% and GLP-1R inv ag 112%.
For CCc1ccc(NC(=O)C2CCN(S(=O)(=O)c3ccc4[nH]c5c(c4c3)CCCCC5)CC2)cc1 the results were mIDH1 inhibitor 25%, rTrxR1 inhibitor 22%[57.1 µM], TrxR1 substrate 3%[57.1 µM], GLP1R cytotox 3% and GLP-1R inv ag inconclusive.
CC(C)COC(=O)N(C)c1ccc(C(O)(C(F)(F)F)C(F)(F)F)cc1 was read as mIDH1 inhibitor 3%, rTrxR1 inhibitor -2%[57.1 µM], GLP-1R agonist 10%, TrxR1 substrate -4%[57.1 µM], GLP1R cytotox 4% and GLP-1R inv ag 8.9µM*.
Screening CN(c1ccccc1)C(CNS(=O)(=O)c1ccccc1)c1ccccc1 (stereo unspecified) returned rTrxR1 inhibitor 10%, TrxR1 substrate 0%, GLP1R cytotox 8% and GLP-1R inv ag inconclusive.
Screening Cc1cc(Sc2nnc(N)s2)c2ccccc2n1 returned mIDH1 inhibitor 7%, rTrxR1 inhibitor 8.9µM*, GLP-1R agonist -5%, TrxR1 substrate 3%, GLP1R cytotox -29% and GLP-1R inv ag inconclusive.
Screening CC(C)CCn1nnnc1C(c1ccccc1)N1CCN(C)CC1 (stereo unspecified) returned mIDH1 inhibitor -1%, rTrxR1 inhibitor -11%, GLP-1R agonist 3%, TrxR1 substrate -7%, GLP1R cytotox -13% and GLP-1R inv ag 2%.
For CC(NCC(=O)Nc1ccccc1C(=O)NC1CC1)c1cccs1 (stereo unspecified) the results were mIDH1 inhibitor 4%, rTrxR1 inhibitor 15%, GLP-1R agonist 18%, TrxR1 substrate -3%, GLP1R cytotox -8% and GLP-1R inv ag 13%.
O=C(CSC1=Nc2ccccc2C2=NC(Cc3ccccc3)C(=O)N12)Nc1ccccc1F (stereo unspecified) was read as mIDH1 inhibitor 23%, rTrxR1 inhibitor 9%[57.1 µM], TrxR1 substrate 4%[57.1 µM], GLP1R cytotox -5% and GLP-1R inv ag -7%.
For Cc1ccc(-c2nc3cnccn3c2Nc2c(C)cccc2C)o1 the results were mIDH1 inhibitor 2%, rTrxR1 inhibitor 14µM*, GLP-1R agonist 13%, TrxR1 substrate 11%, GLP1R cytotox 171% and GLP-1R inv ag inconclusive.
For N#Cc1ccc(CN2C(=O)c3ccccc3Sc3ccc(C(=O)OCc4ccco4)cc32)cc1 the results were mIDH1 inhibitor -1%, rTrxR1 inhibitor -13%[57.1 µM], GLP-1R agonist -7%, TrxR1 substrate -8%[57.1 µM], GLP1R cytotox -7% and GLP-1R inv ag 10%.
C=C1C[C@@H]2[C@H]3CCC4=CC(=O)C=C[C@]4(C)[C@@]3(F)[C@@H](O)C[C@]2(C)[C@]1(O)C(=O)COC(C)=O was read as GLP-1R agonist 0%.
